Test results taken from PubChem BioAssay.
Results filed as inconclusive are left out. The source made the active and inactive calls.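 Rule for the calls, unless noted: active = normalized viability below 100% at a tested concentration; inactive = the rest.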

Legend:
[1] = growth inhibition of DIPG glioma cells, dose response, cell-based, SU-DIPG-XIII, MIPE4.0, CellTiter-Glo, qHTS (AID 1347061; cut-off not given, nearly all actives have AC50 up to about 37 µM;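 note: cells exposed to compound for 48 hours before readout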); settings: SU-DIPG-XIII viability, CellTiter-Glo ATP luminescence
[2] = growth inhibition of DIPG glioma cells, dose response, cell-based, JHH-DIPG-1, MIPE4.0, CellTiter-Glo, qHTS (AID 1347062; cut-off not given, nearly all actives have AC50 up to about 27 µM;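 for AC50: cells exposed to compound for two days before readout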); settings: JHH-DIPG-1 viability, CellTiter-Glo ATP luminescence
[3] = growth inhibition of DIPG glioma cells, dose response, cell-based, SU-DIPG-IV, MIPE4.0, CellTiter-Glo, qHTS (AID 1347063; cut-off not given, nearly all actives have AC50 up to about 30 µM;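 note: compound exposure lasted 48 hours before the viability readout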); settings: SU-DIPG-IV viability, CellTiter-Glo ATP luminescence
[4] = growth inhibition of DIPG glioma cells, dose response, cell-based, SU-DIPG-XIII, MIPE5.0, CellTiter-Glo, qHTS (AID 1347064; cut-off not given, nearly all actives have AC50 up to about 23 µM;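 for AC50: cells exposed to compound for 48 hours before the viability read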); settings: SU-DIPG-XIII viability, CellTiter-Glo ATP luminescence
[5] = viability loss in pontine glioma line – cell-based, SU-DIPG-XXV, MIPE5.0, CellTiter-Glo, qHTS, dose response (AID 1347065; cut-off not given, nearly all actives have AC50 up to about 26 µM;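 note: cells exposed to compound for 48 hours before ATP readout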); settings: CellTiter-Glo ATP luminescence
[6] = SU-DIPG-VI glioma cell viability, MIPE4.0 library, CellTiter-Glo luminescence, qHTS (AID 1347066; cut-off not given, nearly all actives have AC50 up to about 30 µM;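 note: cells exposed to compound for 48 hours before readout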); settings: CellTiter-Glo ATP luminescence
[7] = JHH-DIPG-1 glioma cell viability, MIPE5.0 library, CellTiter-Glo luminescence, qHTS (AID 1347067; cut-off not given, nearly all actives have AC50 up to about 26 µM;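 note: cells exposed to compound for 48 hours before readout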); settings: JHH-DIPG-1 glioma viability, CellTiter-Glo ATP luminescence
[8] = SU-DIPG-XXV glioma cell viability, MIPE5.0 library, qHTS (AID 1347068; cut-off not given, nearly all actives have IC50 up to about 30 µM;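 for IC50: cells exposed to compound for 48 hours before viability readout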)
[9] = sensitizers of A549 cells to miR-34 induction, primary screen, imaging, A549 dox-inducible miR-34, nuclei and caspase counts (AID 1347080;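 active = compounds whose cell count with miR-34 switched on is under 0.7 times the count with it off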); settings: A549 miR-34 inducible, Hoechst nuclei count, 48 h
[10] = survival rescue of mitochondrial mutant cells in low glucose, primary screen, MELAS cybrids, Rieske KO mouse fibroblasts, CellTiter-Glo (AID 1508586;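 active = mean z-score across replicates of 1.96 or higher in either the MELAS or the Rieske mutant cell line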;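 note: z relative to plate mean and SD of compound and empty wells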)
[11] = modifiers of HSF1 nuclear foci, imaging, Selleck Cancer Library (AID 1347162; in the data active = plate-normalised HSF1 focus index below about 0.46); settings: human cells, at 10 µM; SSMD: measured here: HSF1 foci SSMD mean; cell count: measured here: cell number; plate-normalised HSF1 focus index: stronger effect = lower value
[12] = ovarian cancer cell viability with rucaparib, profiling panel, oncology-focused library, rucaparib conditional (AID 1508598); settings: patient-derived ovarian cancer cells, CellTiter-Glo viability, 144 h, stronger effect = lower value

O=C(CC12CC3CC(CC(C3)C1)C2)Nc1cccc2nc(NCCNCCO)ccc12
active: AC50 [1] 14.8 µM | AC50 [2] 20.9 µM | AC50 [3] 10.5 µM
inactive: outcome [4]

CCCCN1CCC(CNC(=O)c2c3n(c4ccccc24)CCCO3)CC1
inactive: outcome [2]
active: AC50 [1] 6.62 µM | AC50 [3] 16.6 µM

Nc1ncnc2c1c(-c1cccc(OCc3ccccc3)c1)cn2C1CC(CN2CCCC2)C1 (stereo not given)
inactive: fold change ([9]; stronger effect = lower value, cell number ratio, induced over uninduced) 1.06 | z-score ([10]; MELAS cybrid survival, CellTiter-Glo 48 h, stronger effect = higher value) -0.449
1510: cell count ([9]; measured here: total cells with miR-34 induction, stronger effect = lower value)
1430: cell count ([9]; measured here: total cells without miR-34 induction)
0.635: z-score ([10]; Rieske KO mouse fibroblast survival, CellTiter-Glo 72 h)
active: AC50 [1] 16.6 µM | AC50 [2] 20.9 µM | AC50 [3] 20.9 µM | AC50 [4] 1.18 µM | AC50 [5] 934 nM | AC50 [6] 1.18 µM | AC50 [7] 18.6 µM | IC50 [8] 4.68 µM
0.675: fold change ([9]; measured here: relative caspase fold change +Dox/-Dox)

CCOc1cc2ncc(C#N)c(Nc3ccc(F)c(Cl)c3)c2cc1NC(=O)/C=C/CN(C)C
inactive: outcome [1] | plate-normalised HSF1 focus index [11] 1.19 | viability ([12]; at 0.000305 µM, OCI-C5x cells, with rucaparib 10 µM, 100% = cells with rucaparib alone) 117% | viability ([12]; at 0.000305 µM, OCI-C5x cells, without rucaparib) 129% | viability ([12]; at 0.000305 µM, OCI-P5x cells, with rucaparib 20 µM, 100% = cells with rucaparib alone) 106% | viability ([12]; at 0.000305 µM, OCI-P5x cells, without rucaparib) 117% | viability ([12]; at 0.00122 µM, OCI-C5x cells, with rucaparib 10 µM, 100% = cells with rucaparib alone) 115% | viability ([12]; at 0.00122 µM, OCI-C5x cells, without rucaparib) 115% | viability ([12]; at 0.00122 µM, OCI-P5x cells, with rucaparib 20 µM, 100% = cells with rucaparib alone) 105% | viability ([12]; at 0.00122 µM, OCI-P5x cells, without rucaparib) 119% | viability ([12]; at 0.00488 µM, OCI-C5x cells, with rucaparib 10 µM, 100% = cells with rucaparib alone) 105% | viability ([12]; at 0.00488 µM, OCI-C5x cells, without rucaparib) 126% | viability ([12]; at 0.00488 µM, OCI-P5x cells, with rucaparib 20 µM, 100% = cells with rucaparib alone) 112% | viability ([12]; at 0.00488 µM, OCI-P5x cells, without rucaparib) 121% | viability ([12]; at 0.0195 µM, OCI-C5x cells, with rucaparib 10 µM, 100% = cells with rucaparib alone) 104% | viability ([12]; at 0.0195 µM, OCI-C5x cells, without rucaparib) 122% | viability ([12]; at 0.0781 µM, OCI-C5x cells, without rucaparib) 103% | viability ([12]; at 0.0781 µM, OCI-P5x cells, with rucaparib 20 µM, 100% = cells with rucaparib alone) 104% | viability ([12]; at 0.0781 µM, OCI-P5x cells, without rucaparib) 117% | viability ([12]; at 0.313 µM, OCI-P5x cells, without rucaparib) 103%
3.17: SSMD [11]
7120: cell count [11]
active: AC50 [2] 7.43 µM | AC50 [3] 0.833 µM | AC50 [4] 5.9 µM | AC50 [5] 934 nM | AC50 [7] 9.34 µM | viability ([12]; at 0.0195 µM, OCI-P5x cells, with rucaparib 20 µM, 100% = cells with rucaparib alone) 67.4% | viability ([12]; at 0.0195 µM, OCI-P5x cells, without rucaparib) 81.4% | viability ([12]; at 0.0781 µM, OCI-C5x cells, with rucaparib 10 µM, 100% = cells with rucaparib alone) 89.4% | viability ([12]; at 0.313 µM, OCI-C5x cells, with rucaparib 10 µM, 100% = cells with rucaparib alone) 33.8% | viability ([12]; at 0.313 µM, OCI-C5x cells, without rucaparib) 83.6% | viability ([12]; at 0.313 µM, OCI-P5x cells, with rucaparib 20 µM, 100% = cells with rucaparib alone) 87.8% | viability ([12]; at 1.25 µM, OCI-C5x cells, with rucaparib 10 µM, 100% = cells with rucaparib alone) 17.6% | viability ([12]; at 1.25 µM, OCI-C5x cells, without rucaparib) 47.6% | viability ([12]; at 1.25 µM, OCI-P5x cells, with rucaparib 20 µM, 100% = cells with rucaparib alone) 66.1% | viability ([12]; at 1.25 µM, OCI-P5x cells, without rucaparib) 91.8% | viability ([12]; at 5 µM, OCI-C5x cells, with rucaparib 10 µM, 100% = cells with rucaparib alone) 1.66% | viability ([12]; at 5 µM, OCI-C5x cells, without rucaparib) 3.35% | viability ([12]; at 5 µM, OCI-P5x cells, with rucaparib 20 µM, 100% = cells with rucaparib alone) 1.19% | viability ([12]; at 5 µM, OCI-P5x cells, without rucaparib) 1.58%

CNC(=O)c1ccc(-c2cnc3ncc(Cc4ccc5ncccc5c4)n3n2)cc1F
inactive: outcome [1] | outcome [2] | outcome [3] | outcome [4] | outcome [5] | outcome [6] | outcome [8]

CC(C)NC[C@@H](C(=O)N1CCN(c2ncnc3c2[C@H](C)C[C@H]3O)CC1)c1ccc(Cl)cc1
active: AC50 [1] 11.8 µM | AC50 [2] 23.5 µM | AC50 [3] 7.43 µM | AC50 [4] 4.68 µM | AC50 [5] 5250 nM | AC50 [6] 2.64 µM
